# Bioassay records: PubChem, Broad Institute
# Shown is part of a subset that was picked to be rich in hits.
# IDE exosite inh: displaces the probe from the exo-site of human IDE; P14735; purified IDE, FL-6b probe fluorescence polarization; stronger effect = lower value; z-score at 20 µM; actives 6.3% (n = 17,000);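 active means z-score of -3 or lower, meaning strong loss of probe binding signal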;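 further: His-tagged human IDE residues 42-1019 made in E. coli with 30 nM FL-6b probe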
# Target sequence (P14735 42-1019 limits assumed): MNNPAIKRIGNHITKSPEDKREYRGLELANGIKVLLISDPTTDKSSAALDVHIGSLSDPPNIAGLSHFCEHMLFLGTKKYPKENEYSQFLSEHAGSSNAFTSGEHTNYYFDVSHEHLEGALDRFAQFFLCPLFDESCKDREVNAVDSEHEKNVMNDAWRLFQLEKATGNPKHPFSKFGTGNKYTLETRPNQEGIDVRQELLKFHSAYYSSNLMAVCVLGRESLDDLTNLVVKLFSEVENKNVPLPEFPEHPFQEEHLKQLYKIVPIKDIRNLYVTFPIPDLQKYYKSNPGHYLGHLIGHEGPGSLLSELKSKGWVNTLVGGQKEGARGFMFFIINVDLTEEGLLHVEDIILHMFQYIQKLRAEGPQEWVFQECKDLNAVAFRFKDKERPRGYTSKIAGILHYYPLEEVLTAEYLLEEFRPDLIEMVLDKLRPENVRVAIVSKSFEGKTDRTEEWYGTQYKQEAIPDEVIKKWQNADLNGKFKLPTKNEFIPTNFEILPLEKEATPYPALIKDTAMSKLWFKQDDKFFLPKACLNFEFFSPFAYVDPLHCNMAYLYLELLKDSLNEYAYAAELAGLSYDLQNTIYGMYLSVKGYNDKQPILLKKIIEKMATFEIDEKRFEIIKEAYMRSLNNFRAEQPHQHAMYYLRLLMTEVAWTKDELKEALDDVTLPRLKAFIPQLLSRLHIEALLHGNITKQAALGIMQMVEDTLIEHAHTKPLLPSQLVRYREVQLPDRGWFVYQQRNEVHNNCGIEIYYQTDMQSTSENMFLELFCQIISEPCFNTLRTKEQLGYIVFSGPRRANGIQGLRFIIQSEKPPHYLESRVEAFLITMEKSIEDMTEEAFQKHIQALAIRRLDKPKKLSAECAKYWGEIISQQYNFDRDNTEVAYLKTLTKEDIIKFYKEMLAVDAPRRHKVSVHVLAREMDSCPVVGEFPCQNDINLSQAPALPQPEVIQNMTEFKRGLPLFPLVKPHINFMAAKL
# Starred values were filed as active, the others as inactive; ! = repeats disagree.
SMILES,IDE exosite inh
CCCC#Cc1ccc([C@@H]2[C@H]3CN(S(=O)(=O)CC)CCCCN3[C@H]2CO)cc1,-0.062
CN(C)C(=O)c1ccc(-c2ccc([C@@H]3[C@@H](C#N)N(C(=O)C4CCCCC4)[C@H]3CO)cc2)cc1,4.3
CCCC#Cc1ccc([C@H]2[C@@H](CO)N3C(=O)CN(C(=O)Cc4cccnc4)C[C@@H]23)cc1,-0.66
CCCC#Cc1ccc([C@H]2[C@H]3CN(S(C)(=O)=O)CCCCN3[C@H]2CO)cc1,2.7
CCCC#Cc1ccc([C@@H]2[C@@H](CO)N3C(=O)CN(C(=O)Cc4cccnc4)C[C@H]23)cc1,2.3
O=C(c1ccc(F)cc1)N1CCCCN2[C@H](CO)[C@@H](c3ccc(/C=C/c4ccccc4)cc3)[C@@H]2C1,0.98
N#C[C@@H]1[C@@H](c2ccc(C#CC3CCCCC3)cc2)[C@H](CO)N1C(=O)c1cccc(F)c1,1.3
O=C(NC[C@H]1N[C@H](CO)[C@@H]1c1ccccc1)C1CC1,3
COCC(=O)N1[C@H](C#N)[C@H](c2ccccc2-c2cccc(F)c2)[C@@H]1CO,3.3
COc1cccc(C#Cc2ccc([C@@H]3[C@H](CO)N4C(=O)CN(C(=O)Cc5cccnc5)C[C@@H]34)cc2)c1,-4.1*
O=C(c1ccc2c(c1)OCO2)N1CC(=O)N2[C@H](CO)[C@@H](c3ccc(C#Cc4ccccc4)cc3)[C@H]2C1,2.9
CN1C(=O)c2cc(NC(=O)C3CCOCC3)ccc2OC[C@@H]2O[C@H](CC(=O)NCC3CCCCC3)CC[C@H]21,-0.47
CN(C)CC(=O)N1CC(=O)N2[C@H](CO)[C@@H](c3ccc(-c4ccc(C(=O)N(C)C)cc4)cc3)[C@H]2C1,0.045
COc1cccc(-c2ccc([C@@H]3[C@@H](CO)N4C(=O)CN(C(=O)c5ccncc5)C[C@H]34)cc2)c1,1.7
C[C@H]1CCCCO[C@H](CN(C)S(=O)(=O)c2ccccc2)[C@@H](C)CN([C@@H](C)CO)C(=O)c2cc(NC(=O)Nc3ccc4c(c3)OCO4)ccc2O1,0.22
Cc1cccc(-c2ccc([C@H]3[C@H]4CN(S(=O)(=O)c5ccccc5F)CCCCN4[C@H]3CO)cc2)c1,-1.6
O=C(c1ccccc1)N1CC(=O)N2[C@H](C1)[C@@H](c1ccc(C#Cc3ccccc3)cc1)[C@@H]2CO,0.44
N#C[C@H]1[C@@H](c2ccccc2-c2cccc(F)c2)[C@H](CO)N1C(=O)CN1CCOCC1,0.75
C(=C\c1ccc(C2[C@@H]3CN(Cc4cocn4)C[C@H]2N3)cc1)/c1ccccc1 (some centres not stated),-0.39
COc1ccccc1-c1ccccc1[C@H]1[C@@H](CO)N(C(=O)C2CC2)[C@H]1C#N,2.1
CO[C@@H](CN(C)Cc1ccc2c(c1)OCO2)[C@H](C)CN(C(=O)c1ccccc1)[C@@H](C)CO,-0.75
COc1ccc(C[C@@H]2CCn3cc(nn3)COC[C@H](c3ccccc3)NC2=O)cc1,-0.39
O=C(c1ccccn1)N1CC(=O)N2[C@H](CO)[C@H](c3ccc(C#Cc4ccccc4)cc3)[C@H]2C1,-14*
CCC(=O)N1[C@H](CO)[C@H](c2ccc(-c3cccc(F)c3)cc2)[C@@H]1CNC(C)=O,2.5
COc1cccc(-c2ccc([C@H]3[C@@H](CO)N4CCCCN(C(=O)NC(C)C)C[C@H]34)cc2)c1,-8.1*
SMILES,IDE exosite inh
CCS(=O)(=O)N1CCCCN2[C@H](CO)[C@H](c3ccc(C#Cc4ccccc4OC)cc3)[C@H]2C1,-9.2*
COc1ccc(S(=O)(=O)N2CCCCN3[C@H](CO)[C@@H](c4ccc(C#CCC(C)C)cc4)[C@H]3C2)cc1,2.6
CN(C[C@@H]1[C@@H](c2ccccc2)[C@H](CO)N1C(=O)C1CC1)C(=O)c1ccccn1,1.8
Cc1cccc(-c2ccc([C@@H]3[C@H]4CN(C(=O)NC(C)C)CCCCN4[C@H]3CO)cc2)c1,-12*
COc1ccc(-c2ccc([C@H]3[C@@H](CO)N4C(=O)CN(C(=O)Cc5ccccn5)C[C@@H]34)cc2)cc1,0.65
CCCNC(=O)N1CC(=O)N2[C@@H](CO)[C@@H](c3ccc(C#Cc4cccc(F)c4)cc3)[C@@H]2C1,2.6
CC(=O)N1CCCCN2[C@@H](CO)[C@H](c3ccc(-c4cccc(C(=O)N(C)C)c4)cc3)[C@@H]2C1,4.6
O=C(CC1CC1)N1CC(=O)N2[C@H](CO)[C@H](c3ccc(/C=C/c4ccccc4)cc3)[C@@H]2C1,-1.5
Cc1cccc(-c2ccc([C@@H]3[C@@H](CO)N4C(=O)CN(C(=O)c5cccnc5)C[C@@H]34)cc2)c1,-13*
COc1cccc(C#Cc2ccc([C@@H]3[C@@H](CO)N4C(=O)CN(C(=O)c5ccncc5)C[C@H]34)cc2)c1,-1.5
CO[C@H](CN(C)Cc1ccc2c(c1)OCO2)[C@@H](C)CN(C(=O)Nc1ccc(F)cc1)[C@@H](C)CO,0.51
COc1ccc2c3c([nH]c2c1)[C@@H](CO)N(C(=O)Nc1ccc(F)cc1)CC31CCN(C(=O)Cc2ccncc2)CC1,-0.84
COCC(=O)N(C)C[C@@H]1[C@H](c2ccc(-c3cccnc3)cc2)[C@@H](CO)N1C(C)=O,3.7
N#Cc1cccc(-c2ccc([C@@H]3[C@H]4CN(C(=O)Nc5ccccc5)CCCCN4[C@H]3CO)cc2)c1,1.2
CCCN1C[C@H](C)[C@H](OC)CN(C)C(=O)c2cc(NS(=O)(=O)c3ccccc3)ccc2OC[C@@H]1C,0.52
Cn1cnc(S(=O)(=O)N2CCCCN3[C@@H](CO)[C@H](c4ccc(-c5ccccc5F)cc4)[C@@H]3C2)c1,0.11
CC(C)[C@@H]1C/C=C\C[C@@H](c2ccc(F)cc2)NC(=O)[C@H](C)CC(=O)N1,1
COc1cccc(-c2ccccc2[C@@H]2[C@@H](C#N)N(C(=O)Cc3ccccc3)[C@H]2CO)c1,-1.1
Cc1cccc(-c2ccc([C@@H]3[C@H](CO)N4CCCCN(S(=O)(=O)c5cccc(C)c5)C[C@@H]34)cc2)c1,-2.8
O=C(c1cccc(F)c1)N1CC(=O)N2[C@H](CO)[C@H](c3ccc(/C=C/c4ccccc4)cc3)[C@@H]2C1,-2.7
Cc1noc(C)c1S(=O)(=O)Nc1ccc2c(c1)CC(=O)N([C@H](C)CO)C[C@H](C)[C@@H](CN(C)Cc1ccc(Oc3ccccc3)cc1)O2,-3.6*
COc1ccc(S(=O)(=O)N2[C@@H]3CNC[C@H]2C3c2ccc(-c3cccc(OC)c3)cc2)cc1 (some centres not stated),3.4
Cc1ccccc1-c1ccc([C@@H]2[C@@H](CO)N3C(=O)CN(C(=O)Nc4ccc(F)cc4)C[C@@H]23)cc1,-11*
O=C1CN(Cc2ccc(F)cc2)C[C@H]2[C@H](c3ccc(Br)cc3)[C@@H](CO)N12,0.93
O=C(c1ccccc1F)N1CC(=O)N2[C@@H](CO)[C@H](c3ccc(-c4ccccc4)cc3)[C@@H]2C1,-1.2
COc1ccccc1-c1ccc([C@H]2[C@@H](CO)N3CCCCN(S(=O)(=O)c4cn(C)cn4)C[C@H]23)cc1,-9.3*
O=C(Nc1ccccc1F)N1CCCCN2[C@H](CO)[C@H](c3ccc(C4=CCCC4)cc3)[C@@H]2C1,1.1
CCCN1CCC2(CC1)CN(Cc1ccc3c(c1)OCO3)[C@H](CO)c1[nH]c3cc(OC)ccc3c12,-0.73
CN1C(=O)c2cc(NC(=O)Nc3ccccc3Cl)ccc2OC[C@H]2O[C@H](CC(=O)NCCCN3CCOCC3)CC[C@@H]21,-14*
